Compound activity (PubChem BioAssay)
Sampled rows, rich in hits. Any-hit rate of the full collection: about 3.8%.
GLS inhibitor = glutaminase GLS (human) inhibition | GLS enzymatic activity, qHTS titration | Potency, µM (highest dose often 45.5 µM), without a hit: at the top dose activity change, negative = inhibition, actives largely listed as inhibitors | hit rate 0.21% among 410,000 | AID 624170
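Read-out is an Amplex red fluorescence increase coupled through glutamate oxidase and HRP, measured before and after 30 min room-temperature incubation. hKGA is in 45 mM KH2PO4 (pH 8.2) with 0.02% Tween-20; glutamine added as 1mM solution.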
rTrxR1 inhibitor = blocks rat thioredoxin reductase 1; O89049; recombinant rTrxR1, NADPH fluorescence consumption, selenite substrate; AID 588453; Potency, µM (doses to about 114 µM), inactives show top-dose activity change, negative = inhibition, hits mostly inhibitors; hit rate 1% among 390,000; further: nearly all actives have a fitted effect of over 65% in size
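Rat TrxR1 (90 nM in the dispensed reagent) was pre-reduced with 400 uM NADPH for 5 min at room temperature, then incubated with compound for 15 min. After 400 uM selenite was added, NADPH fluorescence (Ex 340/Em 450 nm) was followed for 8 min.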
TrxR1 substrate = rat thioredoxin reductase 1 substrate activity; hit rate 0.01% among 390,000; purified TrxR1 substrate turnover, NADPH consumption readout; O89049; Potency, µM (highest dose often 114 µM), for inactives: at the top dose activity change, negative = substrate turnover; further: nearly all actives have a fitted effect of over 50% in size
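Rat TrxR1, dispensed at 90 nM, was prereduced with 400 uM NADPH (final) for 5 min at ~22 deg C, then incubated with compound 15 min before 400 uM selenite. A first-read NADPH fluorescence drop versus no-compound background flagged substrates.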
VDR inh = vitamin D3 receptor (human) inhibition | VDR-SRC2-3 peptide fluorescence polarization, 2 h | Potency, µM, for inactives: max response, negative = inhibition, most hits filed as inhibitors | hit rate 0.93% among 400,000 | AID 504847
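The screen uses fluorescence polarization to detect compounds that interfere with recruitment of the SRC2-3 coactivator peptide to VDR; plates are read after 2 h at room temperature.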
KAT2A inh = blocks human GCN5L2 histone acetyltransferase | Q92830 | GCN5L2 HAT assay, ThioGlo1 CoA-SH fluorescence | Potency, µM (highest dose often 58.9 µM), for inactives: at the top dose activity change, negative = inhibition, usual class: inhibitors | hit rate 0.21% among 390,000 | AID 504327
Target sequence (Q92830 whole entry, looked up): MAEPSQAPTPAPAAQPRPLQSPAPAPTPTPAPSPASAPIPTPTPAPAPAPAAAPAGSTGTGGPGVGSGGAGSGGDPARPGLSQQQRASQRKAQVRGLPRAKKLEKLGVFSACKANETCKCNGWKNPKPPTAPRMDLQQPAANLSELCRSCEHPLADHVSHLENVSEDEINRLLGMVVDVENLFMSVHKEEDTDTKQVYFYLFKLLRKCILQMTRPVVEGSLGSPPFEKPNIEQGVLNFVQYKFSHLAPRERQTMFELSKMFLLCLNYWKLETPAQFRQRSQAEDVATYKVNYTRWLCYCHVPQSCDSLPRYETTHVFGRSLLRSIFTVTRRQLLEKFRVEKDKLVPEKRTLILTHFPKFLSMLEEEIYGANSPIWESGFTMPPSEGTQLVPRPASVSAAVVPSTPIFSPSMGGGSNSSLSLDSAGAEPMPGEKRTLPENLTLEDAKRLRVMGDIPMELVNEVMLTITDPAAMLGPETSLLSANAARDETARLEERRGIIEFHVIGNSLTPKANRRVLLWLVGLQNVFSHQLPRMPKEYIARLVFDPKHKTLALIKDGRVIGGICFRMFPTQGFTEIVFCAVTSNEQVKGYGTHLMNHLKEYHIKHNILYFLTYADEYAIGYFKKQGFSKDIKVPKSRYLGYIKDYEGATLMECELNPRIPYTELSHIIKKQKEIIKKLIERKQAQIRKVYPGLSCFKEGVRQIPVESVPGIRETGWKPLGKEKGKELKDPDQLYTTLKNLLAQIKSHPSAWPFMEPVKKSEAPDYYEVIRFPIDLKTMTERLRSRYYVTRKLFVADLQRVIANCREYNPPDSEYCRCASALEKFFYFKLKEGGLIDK
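Fluorescence readout, Ex340nm/Em540nm: ThioGlo1 (50uM final) reacts with free CoA thiol released as 20nM GCN5L2 acetylates H3(1-25) peptide (75uM) using acetyl-CoA (70uM). Compound and enzyme sat 15 min beforehand; 20 min room-temperature reaction.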
Sfp PPTase inh = blocks B. subtilis Sfp PPTase activity | Q9F4F7 | hit rate 3.5% among 310,000 | Potency, µM, inactives show largest response in the series, negative = inhibition, most hits filed as inhibitors | Biochemical Sfp PPTase activity, qHTS | AID 1490;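 further: the enzyme is Sfp with the accession as filed and its product quenches rhodamine fluorescence; 0% = enzyme reaction without inhibitor and -100% = no enzyme wells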
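After 15 min at room temperature with compound, 15 nM Sfp received 5 uM rhodamine-CoA plus 12.5 uM BHQ-2-ybbR (50 mM Hepes pH 7.6, 10 mM MgCl2). Rate came from the fluorescence difference over 30 min, ex 525/em 598 nm.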
* marks the source's active call; other numbers are inactive results; ? = inconclusive; / = not tested or not shown; [ ] = remark or other dose. The call rests on the fitted dose curve; in most records, active means well fitted curve in the direction sought with a large enough effect; inconclusive means small, poorly fitted or top-dose-only effect, or another doubt; inactive means no such curve, though single readings can be large; an effect the other way counts as inactive or inconclusive. Unless noted, on the % scale 0 is the no-effect control and ±100 the full control effect; potency means the concentration at half of the fitted maximal effect.

SMILES	GLS inhibitor	rTrxR1 inhibitor	TrxR1 substrate	VDR inh	KAT2A inh	Sfp PPTase inh
CC(Oc1ccccc1)C(=O)N=C1SC2CS(=O)(=O)CC2N1c1cccc(F)c1 (stereo not drawn)	5%	21%	1%	-6%	-16%	22%
CCOC(=O)C1=C(C)NC(SC)=C(C#N)C1CC(C)C (stereo not drawn)	-1%	23%[57.1 µM]	-15%	2%	-5%	3%
O=[n+]1c2c(n([O-])c3cc(F)c(F)cc31)CCCC2	1%	3.5µM*	-8%	3%	-7%	3%
O=C(O)c1cccc(C(=O)O)n1	/	/	/	/	-5%	4µM*
CCOC(=O)c1sc(=S)n(C)c1NC(=O)c1ccccc1Cl	-12%	-18%	-13%	?	0%	18µM*
COc1cc(-c2ncc3ccccn23)cc(OC)c1OC	10%	-20%	28%	7%	-8%	50µM*
COCC(C)N=C1SCCN1Cc1ccccc1 (stereo not drawn)	0%	19%	4%	-10%	2%	3%
Cc1csc(NC(=O)c2cccnc2)n1	2%	14%	-3%	-3%	-5%	31%
CC(OC(=O)c1ccc(NS(=O)(=O)c2ccc3[nH]c(=O)[nH]c3c2)cc1)C(N)=O (stereo not drawn)	-8%	9%	1%	10%	-5%	10%
CCCc1cc(C(=O)NCc2cccs2)no1	-3%	-5%[57.1 µM]	3%[57.1 µM]	-9%	-5%	-4%
C=CCN=c1scc(-c2ccco2)n1/N=C/c1ccc(O)c(O)c1O	10µM*	?	-4%	-12%	-25%	7.1µM*
CCc1ccc(NC(=O)Cn2c(=O)n(CCCC(=O)NCc3ccc4c(c3)OCO4)c(=O)c3ccccc32)cc1	?	3%	-2%	-3%	2%	/
C#CCOCCOCCOCCNc1nc(N2CCN(C(=O)[C@H](Cc3ccc(O)cc3)n3cc([C@@H](N)C(C)CC)nn3)CC2)nc(N2CCN(C(=O)[C@H](Cc3cc4ccccc4[nH]3)n3cc([C@@H](N)Cc4ccc(O)cc4)nn3)CC2)n1 (stereo partly drawn)	/	/	/	/	-13%	56µM*
O=C1CC(c2ccco2)CC2=C1C(c1ccccc1)n1nc(C(F)(F)F)nc1N2 (stereo not drawn)	2%	3%[57.1 µM]	9%[57.1 µM]	-16%	-11%	10µM*
COc1ccc(/C=C2\CCc3c2nc2ccccc2c3C(=O)O)cc1OC	11µM*	-4%	12%	-11%	?	-13%
COc1ccc(C(=O)/C=C/c2ccc(OC)c(O)c2)c(F)c1	18%	-36%	-20%	89µM*	16%	50µM*
Cc1cccc(OCC(=O)NC(=S)NNC(=O)c2ccncc2)c1	7%	-13%[57.1 µM]	8%	71µM*	?	18µM*
O=C(CCC(=O)N1CCN(c2ccccc2F)CC1)c1ccc(Cl)s1	6%	4%	-5%	-30%	-7%	/
COc1ccc(NC(=S)Nc2ccc(OCc3ccccc3)cc2)cc1OC	4%	3%	-3%	12%	2%	-1%
O=C(CN1CCOCC1)N1CCN(S(=O)(=O)c2ccccc2)C1c1ccccc1 (stereo not drawn)	3%	0%	-5%	-13%	4%	16%
COc1ccc(CNC(=O)c2ccc3c(c2)N(C)CCS3)cc1	12%	68%	76%[57.1 µM]	-15%	-4%	2%
COc1ccc(-c2csc(C(O)c3ccc(F)cc3)n2)cn1 (stereo not drawn)	11%	/	/	/	/	/
CC(C)c1nnc(NC(=O)COc2ccc3c(c2)OCO3)s1	0%	5%	0%	-10%	-4%	-4%
CCN(CC)S(=O)(=O)c1ccc(OCCNS(C)(=O)=O)cc1	?	17%[57.1 µM]	5%	28µM*	-4%	20%
COc1ccc(C2=NN(C(=O)CSc3ncccn3)C(c3cccc(OC)c3OC)C2)cc1 (stereo not drawn)	-3%	-8%	7%	1%	-6%	16%
SMILES	GLS inhibitor	rTrxR1 inhibitor	TrxR1 substrate	VDR inh	KAT2A inh	Sfp PPTase inh
COc1ccc(Nc2nc(-c3sc(NC(C)=O)nc3C)cs2)cc1	/	/	/	/	-6%	40µM*
CCOC(=O)c1cc(C)[nH]c(=S)c1C#N	-9%	?	6%[57.1 µM]	-3%	-4%	40µM*
COc1ccc(C(C)C)cc1-c1cncc(NC(C)=O)n1	0%	/	/	/	/	/
O=C(Nc1ccc2c(c1)OCO2)C1CCN(S(=O)(=O)c2cccc3cccnc23)CC1	3%	9%[57.1 µM]	8%[57.1 µM]	-4%	-10%	2%
Cc1ccc(NC(=O)N2CCN(c3ccc(Cl)c(Cl)c3)CC2)cc1	8%	0%	0%	-12%	-11%	/
CCOC(=O)c1ccc(N=C2NC(=O)CS2)cc1	-3%	15%	4%	-10%	-10%	6%
NS(=O)(=O)c1ccc(NC(=S)N2CCN(c3ccccc3)CC2)cc1	23%	-13%	-9%	13%	-5%	-13%
Cc1ccc(Nc2ncnc3c2nc2n3CCCC2)cc1F	6%	5%	-5%	8%	-5%	/
CC(C)(C)c1ccc(C(=S)N2CCN(c3ccccc3)CC2)cc1	-4%	25%	6%	?	-3%	50µM*
O=C(CSc1nccn1-c1ncc(C(F)(F)F)cc1Cl)c1ccc(Cl)cc1	3%	-22%	-8%	45µM*	22%	-13%
COCCN(CCOC)Cc1c(O)ccc2c1O/C(=C\c1ccco1)C2=O	-2%	79µM*	-26%	-9%	-19%	40µM*
CCn1c2ccccc2c2nnc(SCc3ccc(C(=O)OC)o3)nc21	8%	21%	6%	1%	-6%	32µM*
C/C(=N\NC(=O)c1cccc(S(=O)(=O)N2CCOCC2)c1)c1ccc(C)cc1	6%	10%	0%	-17%	-7%	/
Cc1ccnc(SCC(=O)c2ccc(Br)s2)n1	-2%	3%[57.1 µM]	2%[57.1 µM]	-28%	-10%	79µM*
COc1ccccc1CNCc1ccc(OC)c2ccccc12	1%	-7%[57.1 µM]	25%[2.29 µM]	-5%	/	/
COc1cc(OC)c(C2CC(=O)N3CN(c4ccccc4)CSC3=C2C#N)cc1OC (stereo not drawn)	15%	32µM*	-17%	10µM*	?	3.2µM*
CCOC(=O)c1ccc(NC(=O)Nc2ncccc2C)cc1	-2%	22%	-1%	-4%	-3%	12%
BrC(=C\c1ccccc1)/C=N/N1CCN(c2ccccc2)CC1	-5%	4%[57.1 µM]	-7%[57.1 µM]	79µM*	6%	45µM*
